Assay [1] is described as follows: compound effects on lung adenocarcinoma cell viability – A549, calcein-AM fluorescence, 48 h, basal, profiling panel (AID 1162). Also: test concentration not given here. Conditions: higher = more signal.
Assay [2] is described as follows: compound effects on differentiated 3T3-L1 adipocyte viability – cell-based, 3T3-L1 adipocytes, calcein-AM fluorescence, 48 h, basal, profiling panel (AID 1163). Also: test concentration not given here. Conditions: 3T3-L1 adipocytes viability, higher = more signal.
Assay [3] is described as follows: compound effects on hepatocellular carcinoma cell viability – HepG2, calcein-AM fluorescence, 48 h, basal, profiling panel (AID 1164). Also: test concentration not given here. The note with it: higher = more signal.
Assay [4] can be described thus: compound effects on multiple myeloma cell viability – MM1S, calcein-AM fluorescence, 48 h, basal, profiling panel (AID 1165). Also: test concentration not given here. Conditions: higher = more signal.
Assay [5] in a line: calcein-AM signal in unstimulated myeloma cells – cell-based, calcein-AM fluorescence, 48 h, PK04 Diversity Set, profiling panel (AID 1166).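 Also: cells grown under basal conditions without added stimulus; test concentration not given here.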 Conditions: RPMI8226 myeloma viability, higher = more signal.
The nature of assay [6]: JC-1 mitochondrial signal, unstimulated HepG2 cells – cell-based, JC-1 fluorescence, 24 h, 100 nL compound, profiling panel (AID 1167). Also: test concentration not given here. The note with it: HepG2 mitochondrial potential, higher = more signal.
Assay [7] can be described thus: JC-1 mitochondrial signal, unstimulated adipocytes – cell-based, JC-1 fluorescence, 3T3-L1 adipocytes, 24 h, 100 nL compound, profiling panel (AID 1168). Also: test concentration not given here. The note with it: JC-1 mitochondrial fluorescence, higher = more signal, called active from +8 up or from −8 down.
Assay [8] is described as follows: JC-1 mitochondrial signal, unstimulated myeloma cells – cell-based, JC-1 fluorescence, RPMI8226, 24 h, 100 nL compound, profiling panel (AID 1169). Also: test concentration not given here. Conditions: JC-1 mitochondrial potential fluorescence, higher = more signal.
Assay [9] is described as follows: JC-1 mitochondrial signal, unstimulated MM1S myeloma – cell-based, JC-1 fluorescence, 24 h, 100 nL compound, profiling panel (AID 1170). Also: test concentration not given here. Conditions: MM1S mitochondrial potential, higher = more signal.
Assay [10] is described as follows: resazurin metabolic signal in A549 cells – cell-based, resazurin fluorescence, 24 h, PK04 Diversity Set, profiling panel (AID 1171). Also: test concentration not given here. The note with it: A549 viability, higher = more signal, called active from +8 up or from −8 down. (In general: The colour change of resazurin is a common sign of viable cells or microbes.)
A short description of assay [11]: resazurin metabolic signal in HepG2 cells – cell-based, resazurin fluorescence, 24 h, PK04 Diversity Set, profiling panel (AID 1172). Also: test concentration not given here. Conditions: HepG2 viability, higher = more signal.
The nature of assay [12]: budding yeast growth changes without added modifier – OD600, strain BY4716, 24 h, basal condition, primary screen (AID 1173). Conditions: S. cerevisiae BY4716 growth, OD600, 24 h; higher = more signal, called active from +8 up or from −8 down.
Assay [13] is described as follows: viability profiling in MM1S myeloma cells – cell-based, resazurin fluorescence, basal, 24 h, PK04 Diversity Set, profiling panel (AID 1174). Also: test concentration not given here. The note with it: higher = more signal, called active from +8 up or from −8 down.
The target in assay [14] is Dihydroorotate dehydrogenase (quinone), mitochondrial (Plasmodium falciparum (isolate 3D7)) (UniProt Q08210). Put plainly: inhibition of P. falciparum DHODH – biochemical, C-terminal His tag, absorbance 600 nm, primary screen (AID 1175).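 Also: recombinant parasite enzyme with a five histidine tag at its C terminus; test concentration not given here.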 Conditions: PfDHODH enzyme, DCIP absorbance 600 nm; higher = more signal, called active from +8 up or from −8 down.
Sequence of Dihydroorotate dehydrogenase (quinone), mitochondrial (Plasmodium falciparum (isolate 3D7)) (Q08210 whole entry, looked up): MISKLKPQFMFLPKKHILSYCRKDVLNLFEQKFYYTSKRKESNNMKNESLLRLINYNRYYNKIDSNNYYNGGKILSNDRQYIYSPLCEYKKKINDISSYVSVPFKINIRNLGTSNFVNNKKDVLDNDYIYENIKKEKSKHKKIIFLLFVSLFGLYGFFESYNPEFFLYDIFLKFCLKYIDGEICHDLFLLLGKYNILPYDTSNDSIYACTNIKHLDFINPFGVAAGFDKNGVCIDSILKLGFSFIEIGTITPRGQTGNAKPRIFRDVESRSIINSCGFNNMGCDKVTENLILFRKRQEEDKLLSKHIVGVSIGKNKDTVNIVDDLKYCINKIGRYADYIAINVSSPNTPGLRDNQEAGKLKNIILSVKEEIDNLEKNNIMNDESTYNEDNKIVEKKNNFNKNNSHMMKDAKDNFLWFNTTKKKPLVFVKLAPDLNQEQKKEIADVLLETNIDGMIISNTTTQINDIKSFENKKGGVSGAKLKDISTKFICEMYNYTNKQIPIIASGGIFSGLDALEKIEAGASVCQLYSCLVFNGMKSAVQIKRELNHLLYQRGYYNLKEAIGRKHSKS
A short description of assay [15]: inhibition of PAO1 biofilm formation – strain PAO1, LB-PBS medium, absorbance 600 nm, primary screen (AID 1176). Also: test concentration not given here. The note with it: P. aeruginosa PAO1 growth/biofilm, A600, 12 h; higher = more signal.
Assay [16] in a line: growth modulation of vineyard yeast isolate – strain RM11-1a, OD600, basal, 24 h, primary screen (AID 1177).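 Also: cultures grown under basal conditions with no added stressor; test concentration not given here.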 The note with it: S. cerevisiae RM11-1a growth, OD600, 24 h; higher = more signal, called active from +8 up or from −8 down.
The nature of assay [17]: growth of efflux-deficient E. coli DRC39 – strain DRC39, OD650, 24 h, E. coli filamentation inducers, primary screen (AID 1178).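 Also: growth measured as culture turbidity by optical density at 650 nm; test concentration not given here.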 The note with it: E. coli DRC39 acrAB, higher = more signal, called active from +8 up or from −8 down.
Assay [18] can be described thus: growth of efflux-deficient E. coli DRC39 – strain DRC39, OD650, 48 h, E. coli filamentation inducers, primary screen (AID 1179).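 Also: screen aims at cell division blockers that make cells filament.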 The note with it: E. coli DRC39 delta-acrAB growth, higher = more signal, called active from +8 up or from −8 down.
Assay [19] in a line: viability profiling in RPMI8226 myeloma cells – cell-based, resazurin fluorescence, basal, 24 h, PK04 Diversity Set, profiling panel (AID 1180).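 Also: RPMI8826 multiple myeloma cell line at 5000 cells per well; test concentration not given here.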 Conditions: higher = more signal.
In assay [20] the target is E3 ubiquitin-protein ligase XIAP (Homo sapiens) (UniProt P98170). Kind of assay: small molecules binding XIAP protein – biophysical, small-molecule microarray, fluorescence 635 nm, primary screen (AID 1181).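 Also: score merges 667 nm emission and signal to noise over triplicate slides.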 The note with it: higher = more signal.
Sequence of E3 ubiquitin-protein ligase XIAP (Homo sapiens) (P98170 whole entry, looked up): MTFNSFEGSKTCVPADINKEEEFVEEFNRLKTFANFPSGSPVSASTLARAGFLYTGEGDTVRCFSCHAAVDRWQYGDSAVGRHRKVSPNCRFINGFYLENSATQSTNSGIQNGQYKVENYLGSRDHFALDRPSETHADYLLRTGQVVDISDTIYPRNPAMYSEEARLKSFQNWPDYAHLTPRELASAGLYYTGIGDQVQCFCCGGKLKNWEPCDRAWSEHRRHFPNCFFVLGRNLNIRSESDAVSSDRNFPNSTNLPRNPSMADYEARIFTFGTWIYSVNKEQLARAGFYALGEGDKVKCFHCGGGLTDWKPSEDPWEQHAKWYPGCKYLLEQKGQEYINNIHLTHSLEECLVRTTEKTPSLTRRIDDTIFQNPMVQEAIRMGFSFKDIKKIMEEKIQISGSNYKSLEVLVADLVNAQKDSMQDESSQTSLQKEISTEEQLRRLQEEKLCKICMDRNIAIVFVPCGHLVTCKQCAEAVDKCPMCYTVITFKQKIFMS

The source made the active and inactive calls. Unless noted, no rule for the calls is given here.

Our source for the z-score and composite z-score values is PubChem BioAssay.

Regarding `[N-]=[N+]=NCc1ccccc1[C@H]1OC(c2ccc(OCCCO)cc2)=N[C@@]1(Cc1ccccc1N=[N+]=[N-])C(N)=O`, the z-score in assay [1] was -0.0372; in assay [2], -0.117; in assay [3], -0.18; in [4], -1.84; in assay [5], -1.76; in assay [6] it was -0.255. In addition, the z-score in [7] is 0.199 (inactive); in assay [8], -1.06; in [9], -0.928; in [10], 0.85 (inactive); in assay [11], 0.794; in assay [12] it was -2.02 (inactive). Further, the z-score in assay [13] is 0.393 (inactive); in [15], -0.0963 (inactive); in assay [16], 0.77 (inactive); in assay [17], 0.0162 (inactive); in assay [18], 0.394 (inactive); in assay [19], -0.103. The composite z-score was -0.0773 (inactive) in [14] and -0.0773 in assay [20].

As for `CC1C2C(CCCO)=CC(C3C(=O)N(C)C(=O)C23)N1Cc1cccc(OC(F)(F)F)c1` (stereo not given), the z-score in assay [1] was -0.45; in [2], 0.924; in assay [3] it was -0.399; in assay [4] it was -0.83; in assay [5] it was -0.423; in assay [6], 0.779. Moreover, the z-score was 0.0323 (inactive) in [7]; 0.258 in assay [8]; 0.675 in [9]; -0.791 (inactive) in assay [10]; -1.25 in assay [11]; -2.02 (inactive) in [12]. Besides, the z-score is -0.244 (inactive) in assay [13]; -0.0099 (inactive) in assay [15]; 0.481 (inactive) in assay [16]; 0.224 (inactive) in [17]; -0.0843 (inactive) in assay [18]; -0.278 in [19]. Besides, the composite z-score in assay [14] was 0.131 (inactive); in assay [20], 0.245.

On to `[N-]=[N+]=Nc1ccccc1C[C@]1(C(N)=O)COC(c2ccc(OCCCO)cc2)=N1`, for which the z-score in [1] is -0.193; in assay [2], 0.936; in [3], 0.0027; in assay [4], -0.286; in assay [5], -0.334; in [6] it was 0.253. Further, the z-score is -0.298 (inactive) in assay [7]; -0.964 in [8]; -0.942 in assay [9]; 0.246 (inactive) in assay [10]; 0.978 in [11]; -0.0745 (inactive) in assay [12]. The z-score in assay [13] was 0.157 (inactive); in assay [15] it was 0.398 (inactive); in [16], -0.762 (inactive); in assay [17] it was 0.578 (inactive); in [18] it was -0.364 (inactive); in assay [19] it was 0.177. Further, the composite z-score in [14] is -0.265 (inactive); in [20], 0.396.

Regarding `CCCCN1CC=CC23O[C@@H]4C=CCCOC(=O)C4[C@H]2C(=O)N(CCO)[C@@H]3C1=O` (stereo not given in full), the z-score in assay [1] is -0.725; in assay [2], 0.0904; in assay [3] it was -2.09; in assay [4] it was 0.303; in [5] it was -0.105; in [6] it was -0.508. The z-score was 0.0409 (inactive) in [7]; 0.0612 in [8]; 0.37 in assay [9]; -0.288 (inactive) in [10]; 0.551 in assay [11]; -0.0816 (inactive) in assay [12]. Further, the z-score in assay [13] was 0.309 (inactive); in [15], 0.345 (inactive); in assay [16], 0.13 (inactive); in assay [17] it was -0.323 (inactive); in assay [18], -0.414 (inactive); in assay [19], -0.0692. For the same compound, the composite z-score was 0.0051 (inactive) in assay [14] and -0.104 in [20].

Consider `O=C1C2C=CC(C(O)C3CCCCC3)N(Nc3ccccc3F)C2C(=O)N1c1ccccc1` (stereo not given), for which the z-score in [1] is -0.112; in [2] it was 0.1; in assay [3], -0.528; in assay [4] it was 0.345; in assay [5], -0.925; in assay [6] it was -0.804. For the same compound, the z-score in assay [7] was -0.865 (inactive); in assay [8] it was -0.224; in assay [9] it was -0.433; in assay [10] it was -0.852 (inactive); in [11] it was -1.87; in assay [12] it was -0.701 (inactive). The z-score is -0.631 (inactive) in [13]; 0.931 (inactive) in [15]; -0.375 (inactive) in assay [16]; 0.221 (inactive) in assay [17]; -0.1 (inactive) in assay [18]; -0.14 in assay [19]. The composite z-score is -0.572 (inactive) in assay [14] and -0.235 in assay [20].

On to `COCCOC(=O)N1C(=O)[C@@]2(c3cc(C#CCNC(N)=O)ccc31)[C@H](c1ccccc1OCCO)N1[C@H](c3ccccc3)[C@H](c3ccccc3)OC(=O)[C@H]1[C@@H]2C(=O)N1CCCCCCC1`, for which the z-score in [1] was -0.396; in assay [2], -0.0319; in assay [3], 0.371; in assay [4] it was -1.22; in [5] it was 0.56; in [6], -1.51. The z-score in assay [7] is -1.3 (inactive); in assay [8], -0.441; in assay [9], -0.911; in assay [10], 0.519 (inactive); in assay [11], 0.875; in assay [12], 1 (inactive). Besides, the z-score was 0.723 (inactive) in [13]; 2.91 (inactive) in [15]; 1.09 (inactive) in assay [16]; -0.256 (inactive) in assay [17]; -0.276 (inactive) in [18]; -0.55 in assay [19]. Moreover, the composite z-score in assay [14] was -0.321 (inactive); in assay [20] it was -0.0143.

`Cc1cccc([C@H]2C[C@H]3C(Br)=C[C@@]2(CO)C(=O)[C@]32CO2)c1`: the z-score was -0.602 in [1]; 0.0875 in assay [2]; -0.729 in [3]; -2.43 in assay [4]; -0.551 in assay [5]; -2.11 in assay [6]. The z-score in assay [7] is -0.0495 (inactive); in [8], -0.0551; in assay [9], -0.876; in assay [10] it was 0.393 (inactive); in assay [11] it was 0.888; in assay [12], -5.63 (inactive). In addition, the z-score in assay [13] was -0.398 (inactive); in assay [15] it was 0.343 (inactive); in [16], -0.169 (inactive); in assay [17] it was 0.258 (inactive); in assay [18], 0.294 (inactive); in assay [19] it was 0.214. Moreover, the values for the composite z-score in assay [14] and in [20] were -0.287 (inactive) and 0.273, respectively.

For `CS(=O)(=O)CCOC(=O)C1=CC(CCCO)=CC(C2CC2)N(Cc2sc3ccccc3c2Cl)C=C1C(=O)OCCS(C)(=O)=O` (stereo not given), the z-score in [1] is -0.768; in [2], 0.968; in [3] it was -0.344; in assay [4], -3.24; in [5], -3.05; in assay [6], 1.67. Besides, the z-score in assay [7] was 0.182 (inactive); in [8], -0.843; in [9], -1.27; in assay [10], 0.459 (inactive); in assay [11], -0.0631; in assay [12], -6.21 (inactive). In addition, the z-score is -0.548 (inactive) in [13]; 0.0478 (inactive) in assay [15]; 0.155 (inactive) in assay [16]; 0.564 (inactive) in assay [17]; 0.156 (inactive) in assay [18]; -0.541 in [19]. Besides, the figures for the composite z-score in [14] and in assay [20] were -0.559 (inactive) and 0.431, respectively.

In the case of `COc1cccc(C)c1NC(=O)O[C@H]1[C@H](OC(=O)Nc2ccccc2-c2ccccc2)[C@@H](OC(=O)Nc2ccccc2-c2ccccc2)[C@@H](OC)O[C@@H]1CO`, the z-score in assay [1] is -2.87; in assay [2], 0.458; in [3], -3.51; in assay [4], -3.08; in [5], -3.27; in assay [6] it was 1.98. Further, the z-score in assay [7] was 1.62 (inactive); in [8], -0.928; in assay [9], -1.41; in [10], -4.57 (inactive); in assay [11], -2.77; in assay [12], 2.22 (inactive). The z-score in assay [13] is -3.21 (inactive); in assay [15], 1.23 (inactive); in assay [16], 4.5 (inactive); in assay [17] it was -0.349 (inactive); in assay [18], -0.846 (inactive); in [19], -2.61. For the same compound, the composite z-score in assay [14] was 1.24 (inactive); in [20], 0.268.
